Source: PubChem BioAssay AID1030 (National Center for Advancing Translational Sciences (NCATS), 2008)
The whole screen tested about 220,000 compounds, of which about 16,000 (7.3%) were called active. Roughly 25% stayed inconclusive and do not appear here. The full list was thinned out, with actives kept by preference. A number with no mark means an inactive call. Calls come from the whole dose curve; as a rule, active = well fitted inhibition curve with a large enough effect (not every such curve was filed as active); inconclusive = small, poorly fitted or top-dose-only effect, or another doubt; inactive = no such curve, though single readings can be large or run the other way.

molecular target: Aldehyde dehydrogenase 1A1 (Homo sapiens) (UniProt P00352); assay: qHTS Assay for Inhibitors of Aldehyde Dehydrogenase 1 (ALDH1A1); conditions: Purified ALDH1A1, NADH fluorescence, propionaldehyde substrate; series mostly up to 75.3 µM; activity, negative = inhibition: at the top concentration;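 for activity, negative = inhibition: plate controls were no enzyme wells and a reference inhibitor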
Sequence (P00352 whole entry, looked up): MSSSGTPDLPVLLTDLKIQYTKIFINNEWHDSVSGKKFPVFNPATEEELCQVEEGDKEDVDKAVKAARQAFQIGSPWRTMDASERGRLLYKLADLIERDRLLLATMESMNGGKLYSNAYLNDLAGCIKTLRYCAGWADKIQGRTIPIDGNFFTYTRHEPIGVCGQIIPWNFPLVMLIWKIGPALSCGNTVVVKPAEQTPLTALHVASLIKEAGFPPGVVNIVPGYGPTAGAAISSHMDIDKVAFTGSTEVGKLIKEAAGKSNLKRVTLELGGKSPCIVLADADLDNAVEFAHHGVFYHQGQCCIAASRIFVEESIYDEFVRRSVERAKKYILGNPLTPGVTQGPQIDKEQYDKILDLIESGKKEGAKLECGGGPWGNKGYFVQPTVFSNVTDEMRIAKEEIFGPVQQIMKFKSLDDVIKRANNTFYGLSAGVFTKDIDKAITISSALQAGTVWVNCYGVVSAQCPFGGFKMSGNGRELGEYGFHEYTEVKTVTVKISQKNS
Potency is the fitted concentration of half-maximal effect.

SMILES	activity, negative = inhibition	Potency
CN1CCN(S(=O)(=O)c2ccc(N3CCN(S(=O)(=O)c4cccs4)CC3)nc2)CC1	-7.82%	–
CCCCC/C=C\C/C=C\C/C=C\CCCCC(=O)NCC(=O)O	1.71%	–
N#Cc1ccccc1-n1c(N)c(C(=O)N2CCCC2)sc1=S	–	11.2 µM (active)
CCOC(=O)c1c(C)oc2ccc(OCC(=O)N(CC)CC)cc12	–	11.2 µM (active)
CC(Nc1ccccc1)c1cccnc1 (centres undefined)	7.63%	–
CC(C)N(C(=O)Cn1cc(SCC(=O)N2CCCC2)c2ccccc21)C(C)C	4.74%	–
CC(=O)c1cccc(CN2CCC(CO)(Cc3ccccc3)CC2)c1	2.05%	–
CCc1c(-c2ccccc2)nc(N)c(C#N)c1-c1cccs1	-1.42%	–
CCOc1ccc2nc(C(=O)N3CCCC(C)C3)sc2c1 (centres undefined)	–	14.1 µM (active)
Cc1ccc(C(CC(=O)O)Nc2nc(N3CCCCC3)nc(N3CCCCC3)n2)cc1 (centres undefined)	–	25.1 µM (active)
COc1cccc(C(=O)Oc2cc(C)[nH]c(=O)c2[N+](=O)[O-])c1	–	inactive
COc1ccc(-c2csc(NC(=O)CCCc3cccs3)n2)cc1	-6.08%	–
COc1ccc(C(=O)N/N=c2\oc3ccccc3cc2C(N)=O)cc1	-1.79%	–
COc1ccccc1-n1c(=S)[nH]c2c(sc(=S)n2-c2ccc(C)cc2C)c1=O	–	8.91 µM (active)
NS(=O)(=O)c1ccc(NC(=O)/C=C/c2ccccc2Cl)cc1	5.79%	–
CC1CCCCN1C(=S)NCc1ccccc1 (centres undefined)	-0.534%	–
O=C(COC(=O)c1ccc(O)cc1)Nc1nccs1	-0.667%	–
O=C(CN1C(=O)NC2(CCCCCC2)C1=O)NC1CC1	8.47%	–
C[C@@H](Nc1nc(-c2ccccc2)nc2c1oc1ccccc12)C(=O)O	–	7.08 µM (active)
CC1=CC(=C(C#N)c2nc3ccccc3s2)C=C(C)N1c1ccc(F)cc1F	-9.49%	–
COc1ccccc1C(=O)Nc1ccc(NC(=O)c2ccco2)c(C)c1	–	8.91 µM (active)
COc1ccc(NC(=O)COC(=O)c2ccncc2)c(OC)c1	-0.318%	–
O=C(Nc1ccc(Cl)cc1)Nc1ccc(Oc2cccnc2)nc1	-9.71%	–
COc1ccc(C2C(C#N)=C(N)N(c3ncn[nH]3)C3=C2C(=O)CCC3)cc1 (centres undefined)	-2.36%	–
CCOCCCN(C(=O)Cn1nnc(-c2ccc(OC)c(OC)c2)n1)C(CC)C(=O)NC1CCCC1 (centres undefined)	1.58%	–
CCOC(=O)CNc1nc(Cl)nc(Nc2ccccc2)n1	2.86%	–
COC(=O)Cc1ccc(NC(=S)NCc2ccco2)cc1	4.15%	–

SMILES	activity, negative = inhibition	Potency
Cc1cccc(C)c1Nc1nnc(SCC(=O)Nc2sccc2C#N)s1	-18.8%	–
Cn1ccc(NC(=O)Nc2ccc(Cl)cc2)n1	13%	–
CCc1c(C)sc(NC(=O)/C=C/c2ccc3c(c2)OCO3)c1C(=O)OC	-7.92%	–
S=C(Nc1cccc(Cl)c1)Nc1ccc2cn[nH]c2c1	–	28.2 µM (active)
N/C(=N\S(=O)(=O)c1ccc(Cl)cc1)N1CCOCC1	-1.23%	–
CCCCCCCCCCCCN1C(=O)CSC1c1cccnc1 (centres undefined)	-14.6%	–
CCOC(=O)C1=C(C)Nc2nc3ccccc3n2C1c1cccs1 (centres undefined)	2.54%	–
Cc1ccccc1CC1(CO)CCCN(Cc2ccc3c(c2)OCCO3)C1 (centres undefined)	9.96%	–
CN1CCC(=NNC(=O)c2ccc(N(Cc3ccc(Cl)cc3)S(C)(=O)=O)cc2)CC1	–	8.91 µM (active)
CN=C1C=C/C(=N/N=c2\ccn(O)cc2C)C=C1C	-3.17%	–
CSCCC(NC(=O)c1cc([N+](=O)[O-])cc([N+](=O)[O-])c1)c1nc2ccccc2[nH]1 (centres undefined)	4.43%	–
CCc1ccnc(NS(=O)(=O)c2ccc3c(c2)OCCO3)c1	-10.2%	–
O=C(Nc1ccc(N2CCOCC2)cc1)c1ccc2c(c1)OCO2	3.33%	–
COC(=O)C1=C(C(=O)OC)[C@@H]2Nc3ccccc3[C@@]23C[C@@H](C(=O)OC)N(S(=O)(=O)c2ccc([N+](=O)[O-])cc2)C3=N1	-1.68% [at 13.5 µM]	–
O=C(c1csnn1)N1CCC[C@@]2(CCN(Cc3nccs3)C2)C1	0.162%	–
O=C(COC(=O)CCc1nc2ccccc2c(=O)[nH]1)Nc1ccc(N2CCOCC2)cc1	-2.55%	–
Cc1ccc(C2=NN(C(=O)COc3ncnc4ccccc34)C(c3ccco3)C2)cc1 (centres undefined)	5.79%	–
Cc1ccccc1-n1nnnc1SCCCC(=O)c1ccc(F)cc1	–	0.0794 µM (active)
OC(COc1ccc(CN2CCSCC2)cc1)CN1CCCCC1 (centres undefined)	8.28%	–
CCn1cc(C(=O)N2CCN(Cc3ccc4c(c3)OCO4)CC2)c2cc(OC)c(OC)cc2c1=O	–	2.24 µM (active)
O=C(c1ccc(F)cc1)n1cc(C(=S)N2CCOCC2)c2ccccc21	–	31.6 µM (active)
CSC1=N/C(=C\c2ccc3c(c2)OCO3)C(=O)S1	13.1%	–
COc1ccc2ccccc2c1CNc1nnnn1C	-6.21%	–
COc1ccc(/C=C(\C#N)C(=O)ONC2=NCCCCC2)cc1	–	35.5 µM (active)
O=C(CSc1nc2cc3c(cc2c(=O)n1CCC1=CCCCC1)OCO3)NCc1ccco1	3.46%	–
Cc1nc2cc(NC(=O)NC3CC3)ccc2n1C	-9.58%	–
CN(C)/C=C(/C(=O)c1ccc(F)cc1)S(=O)(=O)c1ccc(F)cc1	-0.904%	–
